This is an account of results in PubChem BioAssay.

A short description of assay [1]: kinase inhibitors against Plasmodium liver-stage infection, cell-based, known kinase inhibitor set, luminescence, hepatoma host viability (AID 624392).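 Note: infected cells incubated roughly two days before readout.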 Particulars: Plasmodium liver stage in hepatoma cells, luciferase luminescence, concentration not given here; liver cell % of control: measured here: host liver cell viability; parasite % of control: stronger effect = lower value.

Assay [2] can be described thus: modulators of glucocorticoid suppression of NF-kB, cell-based, luciferase, IL-1B stimulus, dexamethasone (AID 624486).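 For percent of negative control (+Dex): 100% = mean signal of vehicle control wells on the plate.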 Conditions: NF-kB luciferase reporter, IL-1B + dexamethasone, luminescence; percent of negative control (+Dex): actives lie on both sides, concentration not given here; z-score: measured here: IL-1B alone, no Dex.
Assay [3] has as its target Cellular tumor antigen p53 (Homo sapiens) (UniProt P04637). Briefly: kinase inhibitors altering GFP-p53 stability in HPV16-positive cells, imaging, known kinase inhibitor set, EGFP/DsRed ratio (AID 1053116).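 Note: cells exposed to compounds for 24 h at 37 °C before reading.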 Conditions: stronger effect = higher value; EGFP object count: measured here: GFP-p53 positive objects count.
Assay [4] can be described thus: IRF3 reporter activation in THP-1 macrophages, cell-based, PMA-stimulated THP-1, luminescence (AID 1053176). Conditions: PMA-differentiated THP-1, IRF3 reporter luminescence; stronger effect = higher value.
A short description of assay [5]: antimalarial activity against Dd2 strain (AID 2302;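 active = growth inhibition above 50% at the single 2 µM test dose, taken to imply half-maximal potency below 2 µM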;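 note: 0% = DMSO untreated growth and 100% = chloroquine plus artemisinin killed control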). Conditions: P. falciparum Dd2 in RBCs, LDH growth readout, 72 h; at 2 µM; stronger effect = higher value.
Assay [6] can be described thus: HepG2 cytotoxicity, primary screen, cytotoxicity control for P. falciparum antimalarial project, cell-based, ATP luminescence (AID 2303;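 active = inhibition above 50%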;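 note: 0% = DMSO wells and 100% = digitonin-killed cells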). Conditions: HepG2 viability, 24-48 h, at 10 µM, stronger effect = higher value.
In assay [7] the target is L-lactate dehydrogenase (Plasmodium falciparum (isolate CDC / Honduras)) (UniProt Q27743). Briefly: PfLDH activity inhibition – cell lysate, 3D7 strain, counter-screen for P. falciparum growth inhibition project (AID 2304).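 Note: 0% = vehicle and 100% = reference inhibitor.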 Particulars: P. falciparum 3D7 crude extract, LDH APAD/NBT absorbance; at 2 µM; stronger effect = higher value. In general terms: The purpose of a counterscreen is to sort out artefacts and off-target activity.
Sequence of L-lactate dehydrogenase (Plasmodium falciparum (isolate CDC / Honduras)) (Q27743 whole entry, looked up): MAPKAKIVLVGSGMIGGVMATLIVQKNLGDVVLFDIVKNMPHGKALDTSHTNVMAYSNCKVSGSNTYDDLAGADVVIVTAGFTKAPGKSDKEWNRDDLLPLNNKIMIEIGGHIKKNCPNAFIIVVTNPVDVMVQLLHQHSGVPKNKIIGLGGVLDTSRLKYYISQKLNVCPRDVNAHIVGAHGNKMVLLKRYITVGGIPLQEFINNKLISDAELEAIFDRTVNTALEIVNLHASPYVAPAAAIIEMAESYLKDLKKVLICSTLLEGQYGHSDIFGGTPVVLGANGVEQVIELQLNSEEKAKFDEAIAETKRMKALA

A short description of assay [8]: inhibition of 3D7 malaria parasite growth – strain 3D7 (AID 2306).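 Note: 0% = DMSO wells and 100% = chloroquine plus artemisinin control wells.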 Conditions: P. falciparum 3D7 erythrocytic growth, LDH absorbance, 72 h; at 2 µM; stronger effect = higher value.
Assay [9] deals with Calcium-dependent protein kinase 1 (Plasmodium falciparum (isolate 3D7)) (UniProt P62344). The assay can be described thus: PfCDPK1 kinase inhibitors, biochemical, TCAMS library (AID 1159585; cut-off not given, nearly all actives have IC50 up to about 0.98 µM;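 note: inhibitors leave more ATP so luminescence rises with inhibition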). Conditions: recombinant PfCDPK1, Kinase-Glo ATP depletion luminescence.
Sequence of Calcium-dependent protein kinase 1 (Plasmodium falciparum (isolate 3D7)) (P62344 whole entry, looked up): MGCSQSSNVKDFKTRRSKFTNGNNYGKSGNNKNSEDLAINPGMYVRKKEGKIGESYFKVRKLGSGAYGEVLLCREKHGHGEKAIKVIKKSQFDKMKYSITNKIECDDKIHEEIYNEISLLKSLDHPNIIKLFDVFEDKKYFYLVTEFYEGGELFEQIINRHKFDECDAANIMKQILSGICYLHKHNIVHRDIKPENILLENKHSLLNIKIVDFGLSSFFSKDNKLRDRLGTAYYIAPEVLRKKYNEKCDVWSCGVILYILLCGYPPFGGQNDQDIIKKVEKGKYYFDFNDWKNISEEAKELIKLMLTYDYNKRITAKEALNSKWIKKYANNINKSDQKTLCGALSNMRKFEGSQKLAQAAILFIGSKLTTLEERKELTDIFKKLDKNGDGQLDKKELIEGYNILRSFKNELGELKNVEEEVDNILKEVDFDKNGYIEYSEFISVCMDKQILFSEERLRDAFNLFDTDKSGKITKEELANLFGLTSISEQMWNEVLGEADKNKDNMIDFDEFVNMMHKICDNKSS
Assay [10] concerns the target Plasmodium falciparum protein kinase 6 (PK6, PF3D7_1337100) (UniProt Q8IDW1). The assay can be described thus: PfPK6 kinase inhibitors, biochemical, TCAMS library (AID 1159586). Conditions: recombinant PfPK6, Kinase-Glo ATP depletion luminescence. (In general: Kinase-Glo reads ATP consumption through a luciferase reaction.)
The target of assay [11] is Protein kinase 7 (PK7), Plasmodium falciparum 3D7 (PF3D7_0213400) (UniProt Q7YTF7). Briefly: inhibition of Plasmodium PK7 catalytic activity – biochemical, TCAMS antimalarial set, Kinase-Glo luminescence (AID 1159587). Particulars: recombinant PfPK7, Kinase-Glo ATP depletion luminescence.
Sequence of Protein kinase 7 (PK7), Plasmodium falciparum 3D7 (PF3D7_0213400) (Q7YTF7 1-343): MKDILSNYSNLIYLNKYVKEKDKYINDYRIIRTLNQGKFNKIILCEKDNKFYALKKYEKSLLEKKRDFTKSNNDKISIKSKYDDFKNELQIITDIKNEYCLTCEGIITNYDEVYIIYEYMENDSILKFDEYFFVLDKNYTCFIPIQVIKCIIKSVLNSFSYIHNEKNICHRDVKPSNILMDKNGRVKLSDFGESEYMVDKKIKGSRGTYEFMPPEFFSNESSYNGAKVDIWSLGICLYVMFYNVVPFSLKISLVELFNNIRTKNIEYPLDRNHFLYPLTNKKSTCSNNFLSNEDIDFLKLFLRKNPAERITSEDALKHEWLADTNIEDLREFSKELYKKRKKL
Assay [12] addresses Calcium-dependent protein kinase 4 (Plasmodium falciparum (isolate 3D7)) (UniProt Q8IBS5). Briefly: PfCDPK4 kinase inhibitors, biochemical, TCAMS library (AID 1159588; cut-off not given, nearly all actives have IC50 up to about 0.91 µM). Particulars: recombinant PfCDPK4, Kinase-Glo ATP depletion luminescence.
The subject of assay [13] is Aerobactin synthetase IucA (Klebsiella pneumoniae). Briefly: IucA aerobactin synthetase inhibitors, biochemical, Tocris library, absorbance (AID 1345561).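 Note: 100% = enzyme without compound and 0% = no enzyme.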 Conditions: purified IucA enzyme assay, absorbance (OD) read-out; stronger effect = lower value;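 tested at 8 µM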.
Assay [14] is described as follows: growth inhibition of DIPG glioma cells, dose response, cell-based, SU-DIPG-XVII, MIPE5.0, CellTiter-Glo, qHTS (AID 1347060; cut-off not given, nearly all actives have AC50 up to about 26 µM;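 note: cells exposed to compound for 48 hours before viability readout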). Particulars: SU-DIPG-XVII viability, CellTiter-Glo ATP luminescence. (In general: Cellular ATP, detected with luciferase, serves as a proxy for viable cell number.)
The nature of assay [15]: growth inhibition of DIPG glioma cells, dose response, cell-based, JHH-DIPG-1, MIPE4.0, CellTiter-Glo, qHTS (AID 1347062; cut-off not given, nearly all actives have AC50 up to about 27 µM;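 note: cells exposed to compound for two days before readout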). Particulars: JHH-DIPG-1 viability, CellTiter-Glo ATP luminescence.
Assay [16] is described as follows: growth inhibition of DIPG glioma cells, dose response, cell-based, SU-DIPG-IV, MIPE4.0, CellTiter-Glo, qHTS (AID 1347063; cut-off not given, nearly all actives have AC50 up to about 30 µM;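 note: compound exposure lasted 48 hours before the viability readout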). Conditions: SU-DIPG-IV viability, CellTiter-Glo ATP luminescence.
Assay [17] is described as follows: viability loss in pontine glioma line – cell-based, SU-DIPG-XXV, MIPE5.0, CellTiter-Glo, qHTS, dose response (AID 1347065; cut-off not given, nearly all actives have AC50 up to about 26 µM;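 note: cells exposed to compound for 48 hours before ATP readout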). Particulars: CellTiter-Glo ATP luminescence.
Assay [18] in a line: sensitizers of A549 cells to miR-34 induction, primary screen, imaging, A549 dox-inducible miR-34, nuclei and caspase counts (AID 1347080;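 active = compounds whose cell count with miR-34 switched on is under 0.7 times the count with it off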). Conditions: A549 miR-34 inducible, Hoechst nuclei count, 48 h.
A short description of assay [19]: viability rescue of complex I mutant cybrids, primary screen, cell-based, galactose medium, ATP luminescence (AID 1645843;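 active = z-score of at least 1.8 in each of two replicates, scored against plate mean and spread of sample wells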;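 note: positive z means more ATP and so rescue of galactose-driven cybrid death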). Particulars: complex I mutant cybrid cells, 72 h, stronger effect = higher value.
Assay [20] can be described thus: kinase inhibitors altering Pseudomonas killing of worms, whole organism (AID 651566).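 Note: tested at 14 µM; sign flipped so higher z means a lower ratio.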 Conditions: C. elegans killed by P. aeruginosa, survival ratio.
The nature of assay [21]: activators of macrophage pro-inflammatory response, cell-based, murine, luminescence (AID 652131). Conditions: murine macrophage pro-inflammatory reporter, stronger effect = higher value.
A short description of assay [22]: survival rescue of mitochondrial mutant cells in low glucose, primary screen, MELAS cybrids, Rieske KO mouse fibroblasts, CellTiter-Glo (AID 1508586;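 active = mean z-score across replicates of 1.96 or higher in either the MELAS or the Rieske mutant cell line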;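 note: z relative to plate mean and SD of compound and empty wells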).
The mark [23] stands for this setting: MELAS cybrid survival, CellTiter-Glo 48 h, stronger effect = higher value.
The mark [24] stands for this setting: Rieske KO mouse fibroblast survival, CellTiter-Glo 72 h.

Results filed as inconclusive are left out. For some assays here: Measured potencies and affinities stand elsewhere. Activity calls are given as the source filed them. Unless noted, the rule behind the calls is not given here.

Sequence of Cellular tumor antigen p53 (Homo sapiens) (P04637 whole entry, looked up): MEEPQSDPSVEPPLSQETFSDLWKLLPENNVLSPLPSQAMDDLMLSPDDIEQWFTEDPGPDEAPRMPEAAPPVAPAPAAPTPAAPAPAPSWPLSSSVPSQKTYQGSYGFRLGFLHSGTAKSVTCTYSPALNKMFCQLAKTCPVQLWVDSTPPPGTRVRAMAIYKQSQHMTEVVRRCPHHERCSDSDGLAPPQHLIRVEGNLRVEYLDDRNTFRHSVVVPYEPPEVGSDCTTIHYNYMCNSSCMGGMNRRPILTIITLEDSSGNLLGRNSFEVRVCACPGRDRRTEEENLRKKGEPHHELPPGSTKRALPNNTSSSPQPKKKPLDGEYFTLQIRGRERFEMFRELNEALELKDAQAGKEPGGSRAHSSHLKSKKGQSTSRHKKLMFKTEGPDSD
Sequence of Calcium-dependent protein kinase 4 (Plasmodium falciparum (isolate 3D7)) (Q8IBS5 whole entry, looked up): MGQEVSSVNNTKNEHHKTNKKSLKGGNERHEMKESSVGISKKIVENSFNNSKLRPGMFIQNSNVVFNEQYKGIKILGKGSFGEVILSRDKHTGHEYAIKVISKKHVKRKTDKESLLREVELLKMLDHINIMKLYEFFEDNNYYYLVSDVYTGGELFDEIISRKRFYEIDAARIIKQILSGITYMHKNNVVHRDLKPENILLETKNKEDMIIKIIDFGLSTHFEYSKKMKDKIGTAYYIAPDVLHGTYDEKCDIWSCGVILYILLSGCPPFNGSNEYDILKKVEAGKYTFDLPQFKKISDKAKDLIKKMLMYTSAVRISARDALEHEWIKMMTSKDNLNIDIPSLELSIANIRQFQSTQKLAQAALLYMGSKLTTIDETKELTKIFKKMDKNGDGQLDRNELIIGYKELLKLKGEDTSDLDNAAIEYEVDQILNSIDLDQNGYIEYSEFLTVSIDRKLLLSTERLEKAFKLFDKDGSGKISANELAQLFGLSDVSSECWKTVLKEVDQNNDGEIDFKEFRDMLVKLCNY
Sequence of Plasmodium falciparum protein kinase 6 (PK6, PF3D7_1337100) (Q8IDW1 1-305): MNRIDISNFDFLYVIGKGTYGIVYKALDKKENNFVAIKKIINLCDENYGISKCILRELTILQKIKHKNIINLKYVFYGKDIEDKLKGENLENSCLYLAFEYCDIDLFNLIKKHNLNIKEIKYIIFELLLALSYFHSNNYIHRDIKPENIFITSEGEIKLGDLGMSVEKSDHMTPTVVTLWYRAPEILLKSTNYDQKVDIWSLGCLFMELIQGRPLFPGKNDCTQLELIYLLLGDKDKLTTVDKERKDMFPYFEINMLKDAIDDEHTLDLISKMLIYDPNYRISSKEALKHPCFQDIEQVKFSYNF

Regarding `Nc1c(C(=O)c2cccc(-c3ccncc3)c2)cnn1-c1ccc(F)cc1F`, in assay [1], the liver cell % of control amounted to 92.7% and the parasite % of control is 53.9% (inactive). In addition, in assay [2], the percent of negative control (+Dex) is 102% (inactive) and the z-score stood at 0.04. In [3], the EGFP object count was found to be 5 and the EGFP/DsRed ratio is 0.0527 (inactive). Further, in [4], the fraction signal was -0.009 (inactive).
Regarding `O=C1NC(=NCCc2ccccn2)SC1=Cc1ccc2ncccc2c1`, in assay [1], the liver cell % of control was 170% and the parasite % of control is 32.1% (inactive). Besides, in assay [2], the percent of negative control (+Dex) was 92.5% (inactive) and the z-score turned out to be 0.025. In [3], the EGFP object count came to 5.5 and the EGFP/DsRed ratio is 0.134 (inactive). For the same compound, the fraction signal in [4] is 0.0055 (inactive).
With `CS(=O)(=O)CCNCc1ccc(-c2ccc3ncnc(Nc4ccc(OCc5ccccc5)c(Cl)c4)c3c2)o1`, the figures for the growth inhibition in assay [5] and in assay [8] were 76% (active) and 101% (active), respectively. Besides, the inhibition (usually the change of the read-out against control, counted positive when it falls) is 4% (inactive) in assay [6] and -7% (inactive) in assay [7]. In addition, the outcome in [9], in assay [10], in [11] and in assay [12] was inactive.
In the case of `COc1cc2ncn(-c3cc(OCc4ccccc4C(F)(F)F)c(C(N)=O)s3)c2cc1OC`, the remaining activity – broadly, the activity still measured, relative to the control – in assay [13] was 94.3% (inactive). Besides, the concentration at half-maximal activity (AC50) (in general, the midpoint of the concentration-response curve, whichever way the signal moves) in [14] is 1.48 µM (active); in assay [15], 5.9 µM (active); in assay [16], 14.8 µM (active); in [17] it was 1.05 µM (active). Moreover, the fold change in assay [18] (stronger effect = lower value, cell number ratio, induced over uninduced) is 1.05 (inactive); in [18] (measured here: relative caspase fold change +Dox/-Dox) it was 1.26. The cell count in assay [18] (measured here: total cells with miR-34 induction, stronger effect = lower value) came to 1110; in assay [18] (measured here: total cells without miR-34 induction), 1060. The z-score in assay [19] is -0.495 (inactive).
In assay [1], `COc1ccccc1Oc1nccc(-c2c(-c3ccc(F)cc3)ncn2C2CCNCC2)n1` came in with a liver cell % of control of 89.7%. In assay [1], the parasite % of control was 136% (inactive). In addition, the percent of negative control (+Dex) in assay [2] is 104% (inactive). Also, the z-score was 0.275 in assay [2]; 0.105 (inactive) in assay [20]; 0.324 (inactive) in assay [21]; -0.339 (inactive) in assay [22] (setting [23]); -0.367 in [22] (setting [24]). In addition, the fraction signal in assay [4] was 0.001 (inactive).
The compound `CS(=O)(=O)CCN(CC#N)Cc1ccc(-c2ccc3ncnc(Nc4ccc(OCc5cccc(F)c5)c(Cl)c4)c3c2)o1` came in with a liver cell % of control in assay [1] of 98.1%. Also, the parasite % of control in [1] is 143% (inactive). For the same compound, the percent of negative control (+Dex) in assay [2] is 82% (inactive). Besides, the z-score in assay [2] was -0.4; in assay [20] it was 0.225 (inactive); in [21], 0.25 (inactive); in assay [22] (setting [23]) it was -0.391 (inactive); in assay [22] (setting [24]) it was -0.288. Also, in assay [4], the fraction signal is 0.001 (inactive).
In the case of `O=C(O)c1ccc(Oc2nccc(-c3c(-c4ccc(F)cc4)ncn3C3CCNCC3)n2)cc1`, in [1], the liver cell % of control was found to be 104%. The parasite % of control in [1] was 117% (inactive). The percent of negative control (+Dex) in [2] was 97% (inactive). In addition, the z-score was -0.04 in assay [2]; -0.625 (inactive) in assay [20]; 0.424 (inactive) in assay [21]; -0.0801 (inactive) in assay [22] (setting [23]); -0.396 in assay [22] (setting [24]). Also, in [4], the fraction signal is 0.0015 (inactive).
In turn, `O=C1NC(=O)C(c2ccccc2Cl)=C1Nc1cc(Cl)c(O)c(Cl)c1` returned a liver cell % of control in assay [1] of 90.9%. The parasite % of control in assay [1] is 128% (inactive). Besides, the percent of negative control (+Dex) in assay [2] is 95.5% (inactive). In addition, the z-score in assay [2] was 0.49; in assay [20], -0.07 (inactive); in assay [21], 0.319 (inactive); in assay [22] (setting [23]) it was -0.0492 (inactive); in assay [22] (setting [24]), -0.159. In addition, the fraction signal in assay [4] is -0.002 (inactive).
In the case of `Fc1ccc(-c2ncn(C3CCNCC3)c2-c2ccnc(Oc3ccc(Cl)cc3)n2)cc1`, the liver cell % of control in assay [1] is 79.3%. In addition, the parasite % of control in [1] is 63.5% (inactive). In assay [2], the percent of negative control (+Dex) was 103% (inactive). Further, the z-score in assay [2] was 0.58; in assay [20], 0.16 (inactive); in assay [21], -0.186 (inactive); in assay [22] (setting [23]), 0.00888 (inactive); in assay [22] (setting [24]) it was -0.374. Moreover, the fraction signal in assay [4] was -0.006 (inactive).
